Shown are actives, neighbours in structure and some others; about 10% of the full set was active somewhere.
HEK cytotox = kills HEK 293 cells; HEK 293 viability, ATP luminescence (CellTiter-Glo), 48-72 h; Potency, µM (highest dose often 115 µM), without a hit: top-dose activity change, negative = cytotoxicity, most hits filed as inhibitors; 94,000 compounds, 6.6% hits; AID 1345083; note: nearly all actives have a fitted effect of over 60% in size
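Cytotoxicity was scored by loss of ATP-coupled luminescence (CellTiter-Glo) in HEK 293 cells. Compound treatment ran 48 or 72 hr at 37 degree Celsius, 5% CO2, 95% humidity.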
3T3 cytotox = kills NIH 3T3 cells; NIH 3T3 viability, CellTiter-Glo ATP luminescence, 48-72 h; Potency, µM (doses to about 96.7 µM), inactives show at the highest dose activity change, negative = cytotoxicity, most hits filed as inhibitors; 94,000 compounds, 4.3% hits; AID 1345082; note: nearly all actives have a fitted effect of over 55% in size
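ATP-dependent luminescence (CellTiter-Glo) served as the viability signal for NIH 3T3 cells treated with compound for 48 or 72 hr at 37 °C.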
GPT2 inhibitor = GPT2 alanine aminotransferase inhibition; 100,000 compounds, 0.25% hits; Q8TD30; Recombinant GPT2, coupled pyruvate oxidase/HRP Amplex Red fluorescence; Potency, µM (series often up to 57.7 µM), for inactives: at the highest dose activity change, negative = inhibition, hits mostly inhibitors; note: nearly all actives have a fitted effect of over 60% in size
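Recombinant GPT2 (10ng/uL) with 250uM a-KG and 2mM L-alanine, 30 min at room temperature, in HEPES pH 7.5 buffer. Pyruvate detected by pyruvate oxidase/HRP/Amplex Red fluorescence after 30 min in the dark; AOA (50uM) as positive control.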
hNpr1 antagonist = human Npr1 receptor antagonism; P16066; HEK293 hNpr1 GloSensor cGMP, ANP-stimulated luminescence; Potency, µM (series often up to 46.3 µM), for inactives: top-dose activity change, negative = inhibition, actives largely listed as inhibitors; 76,000 compounds, 1.6% hits; AID 1347048; calls by dose curve; note: nearly all actives have a fitted effect of over 60% in size
Target sequence (P16066 whole entry, looked up): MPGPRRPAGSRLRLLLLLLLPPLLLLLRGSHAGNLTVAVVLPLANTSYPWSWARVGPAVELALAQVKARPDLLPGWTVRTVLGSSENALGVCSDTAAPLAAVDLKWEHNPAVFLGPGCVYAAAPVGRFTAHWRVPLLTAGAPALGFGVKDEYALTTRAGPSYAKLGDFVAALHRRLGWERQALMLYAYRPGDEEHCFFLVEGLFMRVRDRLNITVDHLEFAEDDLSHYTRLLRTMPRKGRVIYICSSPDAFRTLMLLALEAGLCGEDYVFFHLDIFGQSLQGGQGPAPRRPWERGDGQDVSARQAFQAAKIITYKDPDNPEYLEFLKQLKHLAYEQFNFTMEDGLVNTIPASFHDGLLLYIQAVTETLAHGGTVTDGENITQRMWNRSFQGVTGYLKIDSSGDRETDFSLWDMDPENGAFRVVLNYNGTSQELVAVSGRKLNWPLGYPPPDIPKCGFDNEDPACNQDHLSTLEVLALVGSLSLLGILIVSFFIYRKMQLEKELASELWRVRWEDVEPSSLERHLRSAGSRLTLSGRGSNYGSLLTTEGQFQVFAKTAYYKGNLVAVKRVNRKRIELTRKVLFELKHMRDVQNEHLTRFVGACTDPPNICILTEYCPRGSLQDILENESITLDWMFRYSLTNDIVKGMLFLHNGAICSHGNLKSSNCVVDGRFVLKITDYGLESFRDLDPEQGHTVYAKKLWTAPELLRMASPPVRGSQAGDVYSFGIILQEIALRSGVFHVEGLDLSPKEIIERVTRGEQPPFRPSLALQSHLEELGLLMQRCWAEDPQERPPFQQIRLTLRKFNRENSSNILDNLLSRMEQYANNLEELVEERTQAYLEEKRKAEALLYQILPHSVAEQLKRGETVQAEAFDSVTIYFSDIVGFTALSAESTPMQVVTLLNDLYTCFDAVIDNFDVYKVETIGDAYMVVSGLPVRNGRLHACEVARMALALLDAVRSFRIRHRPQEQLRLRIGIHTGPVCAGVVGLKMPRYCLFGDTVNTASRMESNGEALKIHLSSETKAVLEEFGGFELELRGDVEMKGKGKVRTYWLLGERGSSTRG
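HEK293 cells stably expressing human Npr1 and cGMP GloSensor pGS-40F, loaded 2 h with 2% GloSensor reagent, given compound 30 min at room temperature. Luminescence read before and 20 min after 0.1 nM hNppA.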
FLuc inh = Photinus pyralis luciferase inhibition; Potency, µM (highest dose often 115 µM), most hits filed as inhibitors; purified P. pyralis luciferase, luminescence, biochemical; AID 1347043; 76,000 compounds, 2.5% hits; P08659; note: nearly all actives have a fitted effect of over 65% in size
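Luminescence read by CCD imager after adding enzyme (10nM final) to wells holding compound, titrated in qHTS. Substrates 10uM each D-luciferin and ATP; buffer 50mM Tris acetate pH 7.5, 10mM Mg acetate, Tween-20, BSA.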
Active calls of the source: *; i = inactive; ? = inconclusive; / = not tested or not shown; [ ] = another dose, or the depositor's remark. Unless noted, calls come from the whole dose curve; as a rule, active = well fitted curve in the direction sought with a large enough effect; inconclusive = small, poorly fitted or top-dose-only effect, or another doubt; inactive = no such curve, though single readings can be large; an effect the other way counts as inactive or inconclusive. % is set by controls: 0 for no effect and ±100 for the full control effect; potency is the fitted concentration of half-maximal effect.

SMILES | HEK cytotox | 3T3 cytotox | GPT2 inhibitor | hNpr1 antagonist | FLuc inh
COc1ccc(-c2noc([C@@H]3Cc4nc[nH]c4CN3C(=O)c3ccc(F)cc3)n2)cc1 | ? | ? | -2%[88.5 µM] | -10%[70.6 µM] | ?
COc1ccc(NC(=O)[C@@H]2C[C@H](c3ccc(F)cc3)N(Cc3csc(C)n3)C2)cc1 | 79µM* | ? | 0%[88.5 µM] | -3%[70.6 µM] | i
CCc1cccc2c(C(CC(=O)NCc3ccc(F)cc3)c3cccc(OC)c3OC)c[nH]c12 (centres undefined) | ? | ? | 5% | 0% | i
COc1ccc(-n2nc(C3CCN(C(=O)c4cccc(OC)c4)CC3)[nH]c2=O)cc1 | i | -4% | 0% | -5% | i
CCOc1ccccc1C(=O)N1CCC2(CC1)NC(=O)N(Cc1ccccc1)C2=O | -22% | -20% | 3% | 3% | i
COc1cccc(-c2cn3cc(C(=O)NCC4CC4)nc3s2)c1 | 71µM* | ? | i | / | /
COc1ccc(CNC(=O)c2cc3c(n2C)CCN(Cc2ccc(F)cc2)C3)cc1 | ? | ? | 4% | -26% | i
CCc1ccc(S(=O)(=O)N2CCC(OC3CCN(Cc4ccccc4)CC3)CC2)cc1 | ? | 35µM* | i | -1% | i
COc1ncccc1-c1cnc2[nH]cc(CC(=O)N3CCOCC3)c2c1 | ? | ? | i | ? | i
O=C(O)c1cccc(-c2n[nH]c3c2CC(=O)N(CCOc2ccccc2)C3)c1 | 2%[172 µM] | ? | -13%[88.5 µM] | -1%[70.6 µM] | i
CCn1nc(C)c(CN2C[C@@H](COC)[C@H](c3ccncc3)C2)c1C | ? | i | i | 0% | i
CC(C)CN1C(=O)c2ccccc2C(C(=O)N2CCSCC2)C12CCCC2 (centres undefined) | ? | ? | i | -7% | i
O=C1N(Cc2ccc(F)c(F)c2)CCCC12CCN(c1nc3ccccc3o1)C2 (centres undefined) | ? | 40µM* | i | -13% | 40µM*
COc1cc(OC)cc(OCc2nc3c(n2Cc2ccccc2)C(=O)N(Cc2ccccc2F)CCN3)c1 | 32µM* | ? | -9% | -21% | i
CC(C)(C)c1ccc(-c2noc(CNC(=O)CN3C(=O)CNC3=O)n2)cc1 | -1% | -6% | -3%[11.5 µM] | -3% | 18µM*
COC[C@@H]1CN(Cc2cccc(OC)c2OC)C[C@H]1c1ccncc1 | 40µM* | ? | i | -17% | i
O=C(Nc1ccc(Oc2ccccc2)cc1)N[C@H]1CO[C@H]2[C@@H]1OC[C@H]2OC(=O)Nc1cccc(C(F)(F)F)c1 | -32% | -34% | -9% | -15% | i
CCN1c2cc(C(=O)Nc3ccc(C(=O)OC)cc3)ccc2C(=O)N2CCCCCC21 (centres undefined) | 45µM* | ? | 2% | 0% | i
O=C(N[C@H]1CCN2C(=O)c3cc(-c4ccccc4F)ccc3NC(=O)[C@H]12)c1cccs1 | ? | ? | -5% | -19% | ?
CNC(C)c1ccc(Oc2ccccc2)cc1 (centres undefined) | 100µM* | 79µM* | 1%[88.5 µM] | / | /
COc1ccccc1-c1[nH]nc2ncc(-c3c(C)noc3C)nc12 | 89µM* | ? | ? | 2%[70.6 µM] | i
O=C(NC1CCOCC1)c1ccc2c(c1)OCCN(c1ccccc1)C2 | 79µM* | ? | i | -18%[70.6 µM] | i
CCCCCC(=O)Nc1nc2c(s1)C[C@@H]1[C@](C)(CO)[C@H](O)CC[C@@]1(C)[C@@H]2CC(=O)NC1CCCC1 | -18% | ? | -13% | -3% | i
COc1ccc(-c2ccc3ncc(Nc4ccccc4F)n3n2)cc1OC | 45µM* | 35µM* | -2%[88.5 µM] | 0%[70.6 µM] | i
O=C1Nc2ccccc2CC12CCN(Cc1ccc(F)cc1)C2 (centres undefined) | 71µM* | -24%[138 µM] | i | 0%[70.6 µM] | i
SMILES | HEK cytotox | 3T3 cytotox | GPT2 inhibitor | hNpr1 antagonist | FLuc inh
O=C(NCc1cccc(F)c1)C1CCN(C(=O)c2ccc(-c3cncnc3)cc2)CC1 | -17% | ? | 1% | / | /
COc1ccc(C)cc1NC(=O)N1C[C@@H](F)C[C@H]1C(=O)N1CCCCC1 | 1% | 35µM* | 4% | -13% | i
CS(=O)(=O)N1CCCCC1CCNc1nccc(-c2cccnc2)n1 (centres undefined) | -6% | -3% | -3% | 4% | i
Cc1cc(C)c(S(=O)(=O)c2nnn3c2nc(NCc2ccc(F)cc2)c2ccccc23)c(C)c1 | -12% | ? | ? | / | /
COCC1CN(C(C)=O)CC12CCN(C(=O)c1cncc(C)c1)CC2 (centres undefined) | i | -9% | 1% | 3% | i
CCCc1ccccc1OCC(=O)c1ccc2c(c1)N(CC(=O)NCC1CC1)C(=O)CO2 | -29% | -22% | ? | -10% | i
CN1CCN(c2ccc(-c3cc4c(ccn4C)c(C(=O)NCC4CCOCC4)n3)cc2)CC1 | ? | 20µM* | i | 2% | 35µM*
COCC(=O)N[C@H]1C[C@H]2C(=O)NC[C@@H](CCC(=O)NCc3cccnc3)N2C1 | -21%[172 µM] | -6%[174 µM] | -9%[88.5 µM] | 2%[70.6 µM] | i
O=C1c2cnc(-c3cc4ccccc4o3)nc2OCCN1CC1CC1 | ? | ? | ? | 1.4µM* | ?
COc1cccc(C(CC(=O)NCCc2ccc(OC)c(OC)c2)c2c[nH]c3ccccc23)c1 (centres undefined) | 45µM* | ? | -1% | ? | i
Cc1cc2cc(-c3c(C)noc3C)nc(N3CCN(C)C(=O)C3)c2o1 | ? | ? | -17%[88.5 µM] | 0%[70.6 µM] | i
Cc1ccc(C(=O)NC2CCCN(c3cc(-c4ccc(F)cc4)[nH]n3)C2)cn1 (centres undefined) | 20µM* | -26% | ? | -2% | ?
CCn1cc(-c2cc3c(cn2)CN(Cc2ccncc2)CCN3)cn1 | ? | -37%[138 µM] | 2%[88.5 µM] | -1%[70.6 µM] | ?
CCOc1ccc(NC(=O)Cn2cccc2-c2nc(-c3ccc(F)cc3)no2)cc1 | -12% | 0% | i | 8% | i
CCCCCCCCCCCC(CC1OC(=O)C1CCCCCC)OC(=O)C(CC(C)C)NC=O (centres undefined) | / | / | i | / | /
COc1ccccc1CNC(=O)C1CCN(c2cc(C(F)(F)F)ncn2)CC1 | ? | -27% | 1% | -10% | i
COc1ccc(CN2CC(c3ncc4c(-c5ccccc5)nccn34)C2)cc1O | ? | 89µM* | 0%[88.5 µM] | -25%[70.6 µM] | i
O=C(Cn1nc2c(cc1=O)CCCCC2)NCCc1ccccn1 | 7% | i | -1% | 1% | i

Assay outcomes as filed in PubChem.
